Laboratory results from PubChem BioAssay AID1159580 (chemical genetic matrix, 2015).
Among all 5,500 compounds or so, about 2,000 (36%) were called active. Another 18% or so got no clear call; they are omitted. Cut-off read from the data, not from the text of the source: active = normalized growth mostly below about 0.91 (no sharp cut-off); inconclusive = no clear call, values can overlap the other calls; inactive = mostly above about 0.92. The list shows a part of the results.

Test: chemical genetic growth profiling, strain panel (AID 1159580);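 note: tested at 20 µM; growth read once vehicle control cultures reached saturation at 30 °C; 1 = growth at the plate median or of vehicle wells; lower values mean less growth of the strain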
Settings: S. cerevisiae deletion strains, growth OD

Measured: normalized growth

C[C@]12CCc3occc3C1CC[C@@]13C[C@@H](CCC12)[C@@](O)(CO)C3 (stereo partly drawn)
inactive: locus YHR030C, strain SLT2, active compounds read low 0.934 | locus YHR079C, strain IRE1, active compounds read low 0.961 | locus YJL095W, strain BCK1, active compounds read low 0.948 | locus YJR066W, strain TOR1, active compounds read low 0.909 | locus YLR113W, strain HOG1, active compounds read low 0.873 | locus YNL183C, strain NPR1, active compounds read low 0.91 | locus YOR231W, strain MKK1, active compounds read low 0.911 | locus YPL256C, strain CLN2, active compounds read low 0.924
